In PubChem BioAssay (NCI) one finds growth inhibition data, which are given here for ten molecules.

A short description of assay [1]: NCI Yeast Anticancer Drug Screen. Data for the rad50 strain (AID 155).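 Note: 0% = growth of vehicle-only cultures of the same strain.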 Particulars: S. cerevisiae rad50 strain growth inhibition, active compounds read high. The method, boiled down:
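DNA repair mutant yeast, compound exposure, growth read-out; inhibition is taken relative to vehicle.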

A short description of assay [2]: NCI Yeast Anticancer Drug Screen. Data for the mec2-1 strain (AID 157). Particulars: S. cerevisiae mec2-1 strain, active compounds read high. The method, boiled down: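 mec2-1 yeast strain, carrying an alteration in DNA damage repair or cell cycle control, was exposed to compounds; growth inhibition was measured relative to vehicle-treated controls.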
Assay [3] in a line: NCI Yeast Anticancer Drug Screen. Data for the sgs1 mgt1 strain (AID 161).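 Note: 0% = growth of cultures given vehicle only.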 Particulars: S. cerevisiae sgs1 mgt1 strain, active compounds read high. The gist of the method: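 Compounds are added to genetically altered yeast, and growth is compared with cultures given vehicle alone to give percent inhibition.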
The nature of assay [4]: NCI Yeast Anticancer Drug Screen. Data for the cln2 rad14 strain (AID 165).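 Note: 0% = growth equal to vehicle treated cultures.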 Particulars: S. cerevisiae cln2 rad14 strain, active compounds read high. The method, boiled down:
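Yeast carrying cln2 and rad14 alterations (cell cycle control and DNA damage repair) were exposed to compounds. Growth inhibition was measured against vehicle-treated controls.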

Assay [5] can be described thus: NCI Yeast Anticancer Drug Screen. Data for the bub3 strain (AID 167). The conditions noted are these: S. cerevisiae bub3 mutant strain, active compounds read high. The method, boiled down:
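In this screen, a yeast mutant lacking normal mitotic checkpoint function is challenged with compound. Relative growth versus vehicle gives the inhibition value.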

Assay [6] can be described thus: NCI Yeast Anticancer Drug Screen. Data for the mlh1 rad18 strain (AID 175). The conditions noted are these: S. cerevisiae mlh1 rad18 strain growth inhibition, active compounds read high. The gist of the method:
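Growth inhibition of the yeast strain was measured after compound exposure and expressed relative to vehicle-treated controls. The strain carries defined defects in DNA damage repair.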

The mark [7] stands for this setting: at 5.0 µM (retest, dose inferred, filed as 0.5).
The mark [8] stands for this setting: at 50.0 µM (retest, dose inferred, filed as 5.0).

This is part of a sample that, as a whole, favours compounds with a hit. Of some 79,000 tested, about 15% had one in any assay. Values without a mark were called inactive. Calls of active or inactive are those of the source. Cut-off read from the data, not from the text of the source: active = growth inhibition above about 70%; inactive = the rest.

Consider `C/C(=N/NC(N)=O)c1ccc(Cl)s1`, for which the growth inhibition was 0% in assay [1] (setting [7]); -1% in assay [1] (setting [8]); 12.9% in assay [1] (at 50.0 µM); 23% in assay [2] (setting [7]); -3% in assay [2] (setting [8]); 5% in assay [2] (at 50.0 µM). The growth inhibition in assay [3] (setting [7]) was -1%; in assay [3] (setting [8]), 0%; in assay [3] (at 50.0 µM) it was -4.35%; in assay [4] (setting [7]), -8%; in assay [4] (setting [8]) it was -3%; in assay [4] (at 50.0 µM), 52.9%. For the same molecule, the growth inhibition in assay [5] (setting [7]) is -2%; in assay [5] (setting [8]) it was -7%; in assay [5] (at 50.0 µM) it was 9.4%; in assay [6] (setting [7]), -5%; in assay [6] (setting [8]), -1%; in assay [6] (at 50.0 µM) it was 1.6%.
Regarding `COc1cccc(=O)cc1`, the growth inhibition in assay [1] (setting [7]) is 5%; in assay [1] (setting [8]) it was 86% (active); in assay [1] (at 50.0 µM), 83.3% (active); in assay [2] (setting [7]) it was 12%; in assay [2] (setting [8]), 51%; in assay [2] (at 50.0 µM), 26.4%. In addition, the growth inhibition in assay [3] (setting [7]) was 11%; in assay [3] (setting [8]) it was 83% (active); in assay [3] (at 50.0 µM), 93.5% (active); in assay [4] (setting [7]), 7%; in assay [4] (setting [8]), 32%; in assay [4] (at 50.0 µM) it was 19.4%. Further, the growth inhibition in assay [5] (setting [7]) is 3%; in assay [5] (setting [8]), 85% (active); in assay [5] (at 50.0 µM), 92.9% (active); in assay [6] (setting [7]), 3%; in assay [6] (setting [8]) it was 94% (active); in assay [6] (at 50.0 µM), 76.4% (active).
On to `Cc1cc(O)c(NCCN(C)C)c2c(=O)c3ccccc3sc12`, for which the growth inhibition in assay [1] (setting [7]) was 18%; in assay [1] (setting [8]) it was 97% (active); in assay [1] (at 50.0 µM) it was 98.5% (active); in assay [2] (setting [7]), 7%; in assay [2] (setting [8]) it was 97% (active); in assay [2] (at 50.0 µM), 99.1% (active). In addition, the growth inhibition in assay [3] (setting [7]) was 8%; in assay [3] (setting [8]), 98% (active); in assay [3] (at 50.0 µM), 98.8% (active); in assay [4] (setting [7]), 12%; in assay [4] (setting [8]) it was 97% (active); in assay [4] (at 50.0 µM) it was 97.8% (active). Moreover, the growth inhibition in assay [5] (setting [7]) is 6%; in assay [5] (setting [8]), 94% (active); in assay [5] (at 50.0 µM), 98% (active); in assay [6] (setting [7]), 5%; in assay [6] (setting [8]), 97% (active); in assay [6] (at 50.0 µM) it was 98.7% (active).
In the case of `CCCC/C=C(\CCCNCCCC)[Si](C)(C)C`, the growth inhibition was 52% in assay [1] (setting [7]); 96% (active) in assay [1] (setting [8]); 89.9% (active) in assay [1] (at 50.0 µM); 49% in assay [2] (setting [7]); 99% (active) in assay [2] (setting [8]); 92.8% (active) in assay [2] (at 50.0 µM). The growth inhibition in assay [3] (setting [7]) is 77% (active); in assay [3] (setting [8]), 99% (active); in assay [3] (at 50.0 µM), 93.3% (active); in assay [4] (setting [7]), 53%; in assay [4] (setting [8]), 98% (active); in assay [4] (at 50.0 µM), 90.8% (active). Further, the growth inhibition in assay [5] (setting [7]) was 78% (active); in assay [5] (setting [8]), 99% (active); in assay [5] (at 50.0 µM) it was 91% (active); in assay [6] (setting [7]) it was 81% (active); in assay [6] (setting [8]), 98% (active); in assay [6] (at 50.0 µM), 90.7% (active).
Regarding `CSCS(=O)C[C@H](CO)NC(=O)/C=C/c1c(C)[nH]c(=O)[nH]c1=O` (stereo not given in full), the growth inhibition in assay [1] (setting [7]) was 26%; in assay [1] (setting [8]) it was 98% (active); in assay [1] (at 50.0 µM) it was 84.5% (active); in assay [2] (setting [7]) it was 26%; in assay [2] (setting [8]), 86% (active); in assay [2] (at 50.0 µM), 78.6% (active). Further, the growth inhibition in assay [3] (setting [7]) was 25%; in assay [3] (setting [8]) it was 98% (active); in assay [3] (at 50.0 µM), 83% (active); in assay [4] (setting [7]), 32%; in assay [4] (setting [8]) it was 95% (active); in assay [4] (at 50.0 µM) it was 62.7%. Further, the growth inhibition in assay [5] (setting [7]) is 5%; in assay [5] (setting [8]) it was 98% (active); in assay [5] (at 50.0 µM) it was 88.7% (active); in assay [6] (setting [7]) it was 25%; in assay [6] (setting [8]), 98% (active); in assay [6] (at 50.0 µM) it was 85.1% (active).
In the case of `CC(=O)Nc1nc(Cl)c2ncn(C3CC(OC(=O)c4ccc(C)cc4)C(COC(=O)c4ccc(C)cc4)O3)c2n1` (stereo not given), the growth inhibition in assay [1] (setting [7]) is -3%; in assay [1] (setting [8]) it was 0%; in assay [1] (at 50.0 µM), 53.1%; in assay [2] (setting [7]), 0%; in assay [2] (setting [8]), 6%; in assay [2] (at 50.0 µM), 27.4%. The growth inhibition was 57% in assay [3] (setting [7]); 3% in assay [3] (setting [8]); 60.1% in assay [3] (at 50.0 µM); -2% in assay [4] (setting [7]); 0% in assay [4] (setting [8]); 63.4% in assay [4] (at 50.0 µM). Moreover, the growth inhibition was 0% in assay [5] (setting [7]); -2% in assay [5] (setting [8]); 33.2% in assay [5] (at 50.0 µM); -20% in assay [6] (setting [7]); 0% in assay [6] (setting [8]); 48.6% in assay [6] (at 50.0 µM).
In the case of `O=C(O)c1ccc(NC(c2ccccc2)c2ccc3cccnc3c2O)cc1` (stereo not given), the growth inhibition in assay [1] (setting [7]) was -12%; in assay [1] (setting [8]), 98% (active); in assay [1] (at 50.0 µM), 98.2% (active); in assay [2] (setting [7]) it was 2%; in assay [2] (setting [8]) it was 98% (active); in assay [2] (at 50.0 µM), 98% (active). Further, the growth inhibition was -8% in assay [3] (setting [7]); 98% (active) in assay [3] (setting [8]); 97.8% (active) in assay [3] (at 50.0 µM); -40% in assay [4] (setting [7]); 95% (active) in assay [4] (setting [8]); 97.5% (active) in assay [4] (at 50.0 µM). Further, the growth inhibition in assay [5] (setting [7]) was -3%; in assay [5] (setting [8]) it was 98% (active); in assay [5] (at 50.0 µM), 97.7% (active); in assay [6] (setting [7]), 9%; in assay [6] (setting [8]), 98% (active); in assay [6] (at 50.0 µM), 98.2% (active).
Regarding `O=C(O)c1ccc(N=CC2CO2)cc1` (stereo not given), the growth inhibition in assay [1] (setting [7]) is 23%; in assay [1] (setting [8]), 11%; in assay [1] (at 50.0 µM) it was -2%; in assay [2] (setting [7]), 44%; in assay [2] (setting [8]), 64%; in assay [2] (at 50.0 µM), 0.45%. The growth inhibition in assay [3] (setting [7]) is 13%; in assay [3] (setting [8]), 10%; in assay [3] (at 50.0 µM) it was 7.05%; in assay [4] (setting [7]), 96% (active); in assay [4] (setting [8]), 99% (active); in assay [4] (at 50.0 µM) it was 21.8%. The growth inhibition in assay [5] (setting [7]) is 90% (active); in assay [5] (setting [8]) it was 98% (active); in assay [5] (at 50.0 µM) it was -10%; in assay [6] (setting [7]), 32%; in assay [6] (setting [8]), 22%; in assay [6] (at 50.0 µM) it was -3.15%.
For `CC1CN(C(=S)NNC(C)c2cc3ccccc3cn2)CC(C)O1` (stereo not given), the growth inhibition in assay [1] (setting [7]) was 30%; in assay [1] (setting [8]), 96% (active); in assay [1] (at 50.0 µM) it was 87% (active); in assay [2] (setting [7]), 38%; in assay [2] (setting [8]), 99% (active); in assay [2] (at 50.0 µM), 89.8% (active). Also, the growth inhibition in assay [3] (setting [7]) is 26%; in assay [3] (setting [8]), 98% (active); in assay [3] (at 50.0 µM), 90.5% (active); in assay [4] (setting [7]), 15%; in assay [4] (setting [8]), 98% (active); in assay [4] (at 50.0 µM) it was 90% (active). The growth inhibition was 39% in assay [5] (setting [7]); 99% (active) in assay [5] (setting [8]); 88.2% (active) in assay [5] (at 50.0 µM); 39% in assay [6] (setting [7]); 98% (active) in assay [6] (setting [8]); 91.3% (active) in assay [6] (at 50.0 µM).
Regarding `O=C(Nc1ccc(F)c(Cl)c1)Oc1ccc(Br)cc1Br`, the growth inhibition is 10% in assay [1] (setting [7]); 52% in assay [1] (setting [8]); 38.1% in assay [1] (at 50.0 µM); 5% in assay [2] (setting [7]); 50% in assay [2] (setting [8]); 56.8% in assay [2] (at 50.0 µM). For the same molecule, the growth inhibition was -2% in assay [3] (setting [7]); 66% in assay [3] (setting [8]); 65.8% in assay [3] (at 50.0 µM); -5% in assay [4] (setting [7]); 6% in assay [4] (setting [8]); 11.3% in assay [4] (at 50.0 µM). In addition, the growth inhibition in assay [5] (setting [7]) is -2%; in assay [5] (setting [8]) it was 11%; in assay [5] (at 50.0 µM), 15.5%; in assay [6] (setting [7]), -3%; in assay [6] (setting [8]), 80% (active); in assay [6] (at 50.0 µM), 89.5% (active).
